Lassa entry inh = qHTS for Inhibitors of binding or entry into cells for Lassa Virus. Lassa virus pseudotype entry inhibition, cell reporter. Potency, µM (top dose mostly 37.9 µM), inactives show at the top dose activity change, negative = inhibition, actives largely listed as inhibitors. actives 1.2% (n = 300,000). AID 540256, 2011; calls by dose curve; tested in HEK293 cells; further: potency means the concentration at half of the fitted maximal effect; on the % scale 0 is the no-effect control and ±100 the full control effect; nearly all actives have a fitted effect of over 50% in size
MARV entry inh = qHTS for inhibitors of binding or entry into cells for Marburg Virus; Marburg virus pseudotyped entry inhibition, cell reporter; Potency, µM (highest dose often 37.8 µM), for inactives: at the top dose activity change, negative = inhibition, usual class: inhibitors; actives 1.8% (n = 300,000); AID 540276, 2011; calls by dose curve; tested in HEK293 cells; further: potency means the concentration at half of the fitted maximal effect; on the % scale 0 is the no-effect control and ±100 the full control effect
SARS PLpro yeast = qHTS of Yeast-based Assay for SARS-CoV PLP | S. cerevisiae expressing SARS-CoV PLpro, growth rescue | Potency, µM (top dose mostly 32.9 µM), for the others: top-dose activity, positive = growth rescue, most hits filed as activators | actives 0.19% (n = 330,000); calls by dose curve; further: potency means the concentration at half of the fitted maximal effect; 0% is about no effect; nearly all actives have a fitted effect of over 55% in size
HCMV antiviral = qHTS Assay for inhibitors of the human cytomegalovirus (HCMV); actives 4.5% (n = 410,000); activity change, negative = inhibition, % at 57.5 µM; HFF cells, HCMV-luciferase reporter, 72 h; stronger effect = lower value; in the data active means activity change below about -60%; inconclusive means no clear call, values can overlap the other calls; inactive means above about -39%; further: on the % scale 0 is the no-effect control and ±100 the full control effect
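Two compound doses tested in HFFs infected with HCMV-luciferase, MOI 1 PFU/cell, 72 h at 37C. Lysate luminescence read with OneGlo; data normalized against buffer-only and 10uM Salinomycin inhibitor controls.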
FMDV inh = High Throughput Screening for Foot and Mouth Disease Virus Antivirals; Potency, µM (top dose mostly 57.9 µM), inactives show at the top dose activity change, negative = inhibition, actives largely listed as inhibitors; FMDV antiviral cell-based qHTS; actives 1.2% (n = 410,000); calls by dose curve; tested in HEK293T cells; further: read-out not given here; potency means the concentration at half of the fitted maximal effect; on the % scale 0 is the no-effect control and ±100 the full control effect; nearly all actives have a fitted effect of over 45% in size
HCV inhibitor = qHTS Assay for Inhibitors of Hepatitis C Virus (HCV) | Huh7.5.1 HCVcc-Cre infection, luciferase reporter, 44 h | AID 651820, 2012 | actives 3.4% (n = 340,000) | Potency, µM (series often up to 41.8 µM), inactives show at the highest dose activity change, negative = inhibition, actives largely listed as inhibitors; further: potency means the concentration at half of the fitted maximal effect; on the % scale 0 is the no-effect control and ±100 the full control effect
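Infectious HCVcc-Cre (~0.5 moi) was added to cells just after compound, with cells seeded 4 h earlier at 1,000 per well. Luciferase activity after 44 h culture reported infection; substrate was incubated 15 min at room temperature before reading.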
HCV inh confirm = qHTS Assay for Inhibitors of Hepatitis C Virus (HCV): Confirmation Assay for Cherry-picked Compounds; shares compounds with HCV inhibitor; HCVcc-Cre infectious virus cell assay, luciferase, inhibition; Potency, µM (highest dose often 41.8 µM), inactives show top-dose activity, negative = inhibition, hits mostly inhibitors; actives 78% (n = 640); AID 720575, 2013; further: potency means the concentration at half of the fitted maximal effect; nearly all actives have a fitted effect of over 80% in size
HCV cytotox = qHTS Assay for Inhibitors of Hepatitis C Virus (HCV): Cytotoxicity Counterscreen for Cherry-picked Compounds | shares compounds with HCV inhibitor | actives 22% (n = 640) | AID 720576, 2013 | HCV host cell line cytotoxicity counterscreen | Potency, µM (titrated, usually from 41.8 µM), inactives show top-dose activity change, negative = cytotoxicity, most hits filed as inhibitors;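 further: potency means the concentration at half of the fitted maximal effect; 44 h compound exposure; on the % scale 0 is the no-effect control and ±100 the full control effect; nearly all actives have a fitted effect of over 55% in size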
* marks the source's active call; other numbers are inactive results; ? = inconclusive; . = no result shown; [ ] = another dose, or the depositor's remark. Sampled rows, rich in hits. Any-hit rate of the full collection: about 8%. Unless noted, the call rests on the fitted dose curve; in most records, active means well fitted curve in the direction sought with a large enough effect; inconclusive means small, poorly fitted or top-dose-only effect, or another doubt; inactive means no such curve, though single readings can be large; an effect the other way counts as inactive or inconclusive.

SMILES | Lassa entry inh | MARV entry inh | SARS PLpro yeast | HCMV antiviral | FMDV inh | HCV inhibitor | HCV inh confirm | HCV cytotox
Cc1cc(C(=O)Nc2cnc3ccccc3c2)ccc1[N+](=O)[O-] | ? | ? | 0% | 25 | 59% | ? | . | .
CC(C)Cc1ccc(CN2CCCC(NC(=O)c3ccoc3)C2)cc1 (centres undefined) | ? | ? | 2% | -33 | -29% | ? | . | .
C[C@@H](C(=O)Nc1ccc2ccccc2c1)[C@@H]1C[C@@]1(C)[C@@H](NC(=O)c1ccccc1)c1ccccc1 | 1% | -29% | -9% | 15 | 1% | 4%[8.37 µM] | . | .
COc1cccc(C(=O)Nc2ccc3c(c2)CCCN3C(=O)c2cccs2)c1OC | ? | . | -15% | -33 | -15% | 4.5µM* | 25µM* | ?
COc1ccc(C)cc1NC(=O)c1cc2c(s1)-c1ccccc1SC2 | 26%[46.1 µM] | 4%[46.1 µM] | . | -17 | -2% | . | . | .
CCc1ccc(C(=O)c2cn(CC(=O)Nc3ccc(OC)c(OC)c3)c3ccc(C)cc3c2=O)cc1 | -19%[46.1 µM] | ? | . | ? | 3% | . | . | .
COc1ccc(-c2nc(CN3CCN(c4ncnc5ccccc45)CC3)c(C)o2)c(OC)c1 | ? | 15µM* | -1% | -82* | 20µM* | 5µM* | 5µM* | 7.9µM*
O=C(NCCO)c1cn(C2CCN(Cc3c(F)cccc3Cl)CC2)nn1 | . | . | . | . | -19% | . | . | .
COc1cc(-c2nnc(SCC(=O)N(Cc3ccccc3)C(C)(C)C)o2)cc(OC)c1OC | -20% | ? | -10% | -9 | . | ? | . | .
Cc1ccc(C)c(C(=O)NCCN(C)C)c1 | -2% | 9% | 1% | 60 | 8% | 1% | . | .
CCOc1ccccc1NC(=O)CSc1nnc(Cc2ccc(OC)cc2)c(=O)n1N | -15% | 0% | 4% | 8 | -14% | ? | 7.9µM* | 26%
COC(=O)c1cn(-c2ccccc2)nc1-c1ccc(OC)c(OC)c1 | . | . | -2% | -7 | 0% | 7.9µM* | 14µM* | 50%
Cc1cc(C)c(S(=O)(=O)Nc2ccc(-c3cn4ccccc4n3)cc2)c(C)c1 | -2% | ? | 7% | ? | 0% | ? | 22µM* | -14%
CS(=O)c1nc(-c2ccc(Br)cc2)cc(-c2ccccc2)c1C#N (centres undefined) | ? | ? | -11% | -98* | . | 5µM* | ? | ?
Cc1ccc(NC(=O)C2CCN(c3nc4ccccc4[nH]3)CC2)c(C)c1 | 10%[46.1 µM] | . | . | 0 | 7% | . | . | .
C=C(CN(C)C)C(=O)c1cc(C)ccc1C | ? | ? | . | -99* | ? | ? | 8.9µM* | 7.9µM*
CSc1nc2nc(C)cc(-c3ccccc3)n2n1 | 11% | 4% | -3% | -26 | -22% | 7.9µM* | ? | 15%
CSc1scc2c1-c1nc(SCC(=O)C(C)(C)C)ncc1CC2 | . | . | 0% | ? | -5% | 8.9µM* | 25µM* | -16%
COC(=O)C1=C(c2ccc(-c3ccccc3)c(F)c2)C[C@@H]2CC[C@H]1N2C(=O)NCc1cccc2ccccc12 | . | . | 3% | 86 | -19% | ? | 11µM* | 44%
COc1ccc(NC(=O)c2cc(-c3cc(C)cc(C)c3O)n[nH]2)cc1Cl | 0% | ? | -12% | -40 | ? | 8.9µM* | 14µM* | ?
c1ccc(-c2nc3ccccc3n2C(c2ccccc2)c2nc3ccccc3[nH]2)cc1 (centres undefined) | . | . | . | 57 | 24% | . | . | .
Cc1nc(NCC2CCCO2)c2oc3ccccc3c2n1 (centres undefined) | 1% | -13% | 11% | -15 | -30% | -11% | . | .

High-throughput results (PubChem)
